Results taken from publication PMC11006913.

Legend:
Assay in all cases: PBM; 200 nM protein, PBS
Conditions in all cases: dsDNA, one strand shown
HESX1 [1] = target: HESX1 (Homo sapiens, UniProt Q9UBX0 95-180, R165K)
HOXB4 [2] = target: HOXB4 (Homo sapiens, UniProt P17483 148-234)
SHOX [3] = target: SHOX (Homo sapiens, UniProt O15266 103-189)
HESX1 [4] = target: HESX1 (Homo sapiens, UniProt Q9UBX0 95-180)
HOXA4 = HOXA4 (Homo sapiens, UniProt Q00056 201-287, R217L)
HOXB4 [5] = target: HOXB4 (Homo sapiens, UniProt P17483 148-234, V174I)
MSX2 [6] = target: MSX2 (Homo sapiens, UniProt P35548 130-214, R199I)
ALX3 [7] = target: ALX3 (Homo sapiens, UniProt O95076 139-225, N203Q)
SHOX [8] = target: SHOX (Homo sapiens, UniProt O15266 103-189, R173C)
ALX3 [9] = target: ALX3 (Homo sapiens, UniProt O95076 139-225)
PROP1 [10] = target: PROP1 (Homo sapiens, UniProt O75360 56-141)
HESX1 [11] = target: HESX1 (Homo sapiens, UniProt Q9UBX0 95-180, R109Q)
PROP1 [12] = target: PROP1 (Homo sapiens, UniProt O75360 56-141, R99H)
ALX3 [13] = target: ALX3 (Homo sapiens, UniProt O95076 139-225, L168Q)
HESX1 [14] = target: HESX1 (Homo sapiens, UniProt Q9UBX0 95-180, P111T)
ALX3 [15] = target: ALX3 (Homo sapiens, UniProt O95076 139-225, L168V)
PROP1 [16] = target: PROP1 (Homo sapiens, UniProt O75360 56-141, F88S)
MSX2 [17] = target: MSX2 (Homo sapiens, UniProt P35548 130-214, F161Y)
HESX1 [18] = target: HESX1 (Homo sapiens, UniProt Q9UBX0 95-180, F115L)
ALX3 [19] = target: ALX3 (Homo sapiens, UniProt O95076 139-225, N203S)
Chain of ALX3 (Homo sapiens, UniProt O95076 139-225, N203S) (O95076 139-225 N203S): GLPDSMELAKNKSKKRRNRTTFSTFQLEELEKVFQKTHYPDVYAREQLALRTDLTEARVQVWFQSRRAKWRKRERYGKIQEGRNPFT

Chain of PROP1 (Homo sapiens, UniProt O75360 56-141, R99H) (O75360 56-141 R99H): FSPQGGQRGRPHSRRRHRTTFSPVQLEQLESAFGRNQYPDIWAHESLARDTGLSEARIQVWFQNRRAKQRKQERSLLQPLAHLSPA
Chain of PROP1 (Homo sapiens, UniProt O75360 56-141) (O75360 56-141): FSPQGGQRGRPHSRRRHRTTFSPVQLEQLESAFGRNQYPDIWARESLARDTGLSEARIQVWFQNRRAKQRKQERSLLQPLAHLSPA
Chain of HOXA4 (Q00056 201-287 R217L): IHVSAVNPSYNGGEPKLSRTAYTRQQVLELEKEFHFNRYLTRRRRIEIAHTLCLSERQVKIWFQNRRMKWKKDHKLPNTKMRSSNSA
Chain of SHOX (Homo sapiens, UniProt O15266 103-189, R173C) (O15266 103-189 R173C): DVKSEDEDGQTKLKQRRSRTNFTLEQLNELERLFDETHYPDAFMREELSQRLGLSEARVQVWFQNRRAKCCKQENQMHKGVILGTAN
Chain of MSX2 (Homo sapiens, UniProt P35548 130-214, R199I) (P35548 130-214 R199I): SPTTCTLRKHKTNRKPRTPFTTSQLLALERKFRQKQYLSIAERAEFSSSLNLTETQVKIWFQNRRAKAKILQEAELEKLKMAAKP
Chain of HESX1 (Homo sapiens, UniProt Q9UBX0 95-180, F115L) (Q9UBX0 95-180 F115L): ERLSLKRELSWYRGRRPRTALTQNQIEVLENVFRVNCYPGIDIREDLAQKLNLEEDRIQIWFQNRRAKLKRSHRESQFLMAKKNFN
Chain of ALX3 (Homo sapiens, UniProt O95076 139-225, N203Q) (O95076 139-225 N203Q): as the sequence (O95076 139-225 N203S) above, with S65Q counted along it
Chain of ALX3 (Homo sapiens, UniProt O95076 139-225, L168V) (O95076 139-225 L168V): as the sequence (O95076 139-225 N203S) above, with L30V, S65N counted along it
Chain of HESX1 (Homo sapiens, UniProt Q9UBX0 95-180, R109Q) (Q9UBX0 95-180 R109Q): as the sequence (Q9UBX0 95-180 F115L) above, with R15Q, L21F counted along it
Chain of SHOX (Homo sapiens, UniProt O15266 103-189) (O15266 103-189): as the sequence (O15266 103-189 R173C) above, with C71R counted along it
Chain of ALX3 (Homo sapiens, UniProt O95076 139-225, L168Q) (O95076 139-225 L168Q): as the sequence (O95076 139-225 N203S) above, with L30Q, S65N counted along it
Chain of HOXB4 (Homo sapiens, UniProt P17483 148-234) (P17483 148-234): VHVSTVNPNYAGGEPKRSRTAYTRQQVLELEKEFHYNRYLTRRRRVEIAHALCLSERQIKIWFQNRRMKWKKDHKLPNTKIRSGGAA
Chain of HESX1 (Homo sapiens, UniProt Q9UBX0 95-180) (Q9UBX0 95-180): as the sequence (Q9UBX0 95-180 F115L) above, with L21F counted along it
Chain of HESX1 (Homo sapiens, UniProt Q9UBX0 95-180, R165K) (Q9UBX0 95-180 R165K): as the sequence (Q9UBX0 95-180 F115L) above, with L21F, R71K counted along it
Chain of HOXB4 (Homo sapiens, UniProt P17483 148-234, V174I) (P17483 148-234 V174I): as the sequence (P17483 148-234) above, with V27I counted along it
Chain of HESX1 (Homo sapiens, UniProt Q9UBX0 95-180, P111T) (Q9UBX0 95-180 P111T): as the sequence (Q9UBX0 95-180 F115L) above, with P17T, L21F counted along it
Chain of ALX3 (Homo sapiens, UniProt O95076 139-225) (O95076 139-225): as the sequence (O95076 139-225 N203S) above, with S65N counted along it
Chain of PROP1 (Homo sapiens, UniProt O75360 56-141, F88S) (O75360 56-141 F88S): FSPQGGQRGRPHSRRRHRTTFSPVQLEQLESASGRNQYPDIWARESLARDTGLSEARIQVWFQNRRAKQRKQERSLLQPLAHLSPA
Chain of MSX2 (Homo sapiens, UniProt P35548 130-214, F161Y) (P35548 130-214 F161Y): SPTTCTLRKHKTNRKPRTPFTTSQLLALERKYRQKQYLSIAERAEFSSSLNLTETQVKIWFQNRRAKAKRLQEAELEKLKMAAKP

Row | Sequence | binding signal (HESX1 [1]) | binding signal (HOXB4 [2]) | binding signal (SHOX [3]) | binding signal (HESX1 [4]) | binding signal (HOXA4) | binding signal (HOXB4 [5]) | binding signal (MSX2 [6]) | binding signal (ALX3 [7]) | binding signal (SHOX [8]) | binding signal (ALX3 [9]) | binding signal (PROP1 [10]) | binding signal (HESX1 [11]) | binding signal (PROP1 [12]) | binding signal (ALX3 [13]) | binding signal (HESX1 [14]) | binding signal (ALX3 [15]) | binding signal (PROP1 [16]) | binding signal (MSX2 [17]) | binding signal (HESX1 [18]) | binding signal (ALX3 [19])
1 | AAATTAAT | 11.7 upbm affinity estimate (log intensity, higher = more binding, comparable within an allelic series) | 12.9 upbm affinity estimate (log intensity, higher = more binding, comparable within an allelic series) | 11.9 upbm affinity estimate (log intensity, higher = more binding, comparable within an allelic series) | 11.5 upbm affinity estimate (log intensity, higher = more binding, comparable within an allelic series) | 12.1 upbm affinity estimate (log intensity, higher = more binding, comparable within an allelic series) | 13.6 upbm affinity estimate (log intensity, higher = more binding, comparable within an allelic series) | 12.2 upbm affinity estimate (log intensity, higher = more binding, comparable within an allelic series) | 8.56 upbm affinity estimate (log intensity, higher = more binding, comparable within an allelic series) | 9.34 upbm affinity estimate (log intensity, higher = more binding, comparable within an allelic series) | 12.5 upbm affinity estimate (log intensity, higher = more binding, comparable within an allelic series) | 11.2 upbm affinity estimate (log intensity, higher = more binding, comparable within an allelic series) | 8.9 upbm affinity estimate (log intensity, higher = more binding, comparable within an allelic series) | 10.9 upbm affinity estimate (log intensity, higher = more binding, comparable within an allelic series) | 10.6 upbm affinity estimate (log intensity, higher = more binding, comparable within an allelic series) | 10.4 upbm affinity estimate (log intensity, higher = more binding, comparable within an allelic series) | 10 upbm affinity estimate (log intensity, higher = more binding, comparable within an allelic series) | 7.7 upbm affinity estimate (log intensity, higher = more binding, comparable within an allelic series) | 13.1 upbm affinity estimate (log intensity, higher = more binding, comparable within an allelic series) | 7.97 upbm affinity estimate (log intensity, higher = more binding, comparable within an allelic series) | 8.72 upbm affinity estimate (log intensity, higher = more binding, comparable within an allelic series)
2 | CCAATTAA | 13.6 upbm affinity estimate (log intensity, higher = more binding, comparable within an allelic series) | 13 upbm affinity estimate (log intensity, higher = more binding, comparable within an allelic series) | 12.7 upbm affinity estimate (log intensity, higher = more binding, comparable within an allelic series) | 13.5 upbm affinity estimate (log intensity, higher = more binding, comparable within an allelic series) | 12 upbm affinity estimate (log intensity, higher = more binding, comparable within an allelic series) | 13.7 upbm affinity estimate (log intensity, higher = more binding, comparable within an allelic series) | 13.3 upbm affinity estimate (log intensity, higher = more binding, comparable within an allelic series) | 8.51 upbm affinity estimate (log intensity, higher = more binding, comparable within an allelic series) | 10.3 upbm affinity estimate (log intensity, higher = more binding, comparable within an allelic series) | 12.9 upbm affinity estimate (log intensity, higher = more binding, comparable within an allelic series) | 12 upbm affinity estimate (log intensity, higher = more binding, comparable within an allelic series) | 10.8 upbm affinity estimate (log intensity, higher = more binding, comparable within an allelic series) | 12.2 upbm affinity estimate (log intensity, higher = more binding, comparable within an allelic series) | 11.2 upbm affinity estimate (log intensity, higher = more binding, comparable within an allelic series) | 12.2 upbm affinity estimate (log intensity, higher = more binding, comparable within an allelic series) | 10.8 upbm affinity estimate (log intensity, higher = more binding, comparable within an allelic series) | 7.84 upbm affinity estimate (log intensity, higher = more binding, comparable within an allelic series) | 13.8 upbm affinity estimate (log intensity, higher = more binding, comparable within an allelic series) | 8.43 upbm affinity estimate (log intensity, higher = more binding, comparable within an allelic series) | 8.7 upbm affinity estimate (log intensity, higher = more binding, comparable within an allelic series)
3 | ATAATTGA | 13.1 upbm affinity estimate (log intensity, higher = more binding, comparable within an allelic series) | 13 upbm affinity estimate (log intensity, higher = more binding, comparable within an allelic series) | 12.3 upbm affinity estimate (log intensity, higher = more binding, comparable within an allelic series) | 13.1 upbm affinity estimate (log intensity, higher = more binding, comparable within an allelic series) | 12 upbm affinity estimate (log intensity, higher = more binding, comparable within an allelic series) | 13.7 upbm affinity estimate (log intensity, higher = more binding, comparable within an allelic series) | 12.8 upbm affinity estimate (log intensity, higher = more binding, comparable within an allelic series) | 8.47 upbm affinity estimate (log intensity, higher = more binding, comparable within an allelic series) | 9.68 upbm affinity estimate (log intensity, higher = more binding, comparable within an allelic series) | 12.5 upbm affinity estimate (log intensity, higher = more binding, comparable within an allelic series) | 11.6 upbm affinity estimate (log intensity, higher = more binding, comparable within an allelic series) | 9.23 upbm affinity estimate (log intensity, higher = more binding, comparable within an allelic series) | 11.8 upbm affinity estimate (log intensity, higher = more binding, comparable within an allelic series) | 10.7 upbm affinity estimate (log intensity, higher = more binding, comparable within an allelic series) | 11.7 upbm affinity estimate (log intensity, higher = more binding, comparable within an allelic series) | 10.2 upbm affinity estimate (log intensity, higher = more binding, comparable within an allelic series) | 7.86 upbm affinity estimate (log intensity, higher = more binding, comparable within an allelic series) | 13.5 upbm affinity estimate (log intensity, higher = more binding, comparable within an allelic series) | 8.13 upbm affinity estimate (log intensity, higher = more binding, comparable within an allelic series) | 8.62 upbm affinity estimate (log intensity, higher = more binding, comparable within an allelic series)
4 | ACCAATTA | 13.7 upbm affinity estimate (log intensity, higher = more binding, comparable within an allelic series) | – | 12.7 upbm affinity estimate (log intensity, higher = more binding, comparable within an allelic series) | 13.6 upbm affinity estimate (log intensity, higher = more binding, comparable within an allelic series) | – | 13.6 upbm affinity estimate (log intensity, higher = more binding, comparable within an allelic series) | 13.4 upbm affinity estimate (log intensity, higher = more binding, comparable within an allelic series) | 8.43 upbm affinity estimate (log intensity, higher = more binding, comparable within an allelic series) | 10.4 upbm affinity estimate (log intensity, higher = more binding, comparable within an allelic series) | 12.8 upbm affinity estimate (log intensity, higher = more binding, comparable within an allelic series) | 12 upbm affinity estimate (log intensity, higher = more binding, comparable within an allelic series) | 10.8 upbm affinity estimate (log intensity, higher = more binding, comparable within an allelic series) | 12.3 upbm affinity estimate (log intensity, higher = more binding, comparable within an allelic series) | 11.1 upbm affinity estimate (log intensity, higher = more binding, comparable within an allelic series) | 12.3 upbm affinity estimate (log intensity, higher = more binding, comparable within an allelic series) | 10.7 upbm affinity estimate (log intensity, higher = more binding, comparable within an allelic series) | 7.81 upbm affinity estimate (log intensity, higher = more binding, comparable within an allelic series) | 13.8 upbm affinity estimate (log intensity, higher = more binding, comparable within an allelic series) | 8.41 upbm affinity estimate (log intensity, higher = more binding, comparable within an allelic series) | 8.62 upbm affinity estimate (log intensity, higher = more binding, comparable within an allelic series)
